According to PubChem BioAssay (NCATS):
Records with an inconclusive call do not appear. Active and inactive are the calls of the source. Calls follow the shape of the dose curve; as a rule, active = well fitted inhibition curve with a large enough effect; inconclusive = small, poorly fitted or top-dose-only effect, or effect the other way; inactive = flat fitted curve, though single readings scatter.

Assay: qHTS for Inhibitors of Plasmodium falciparum (CP250) proliferation (AID 504320)
Conditions: P. falciparum CP250 in erythrocytes, SYBR Green DNA, 72 h; series mostly up to 6.7 µM
Text: Plasmodium falciparum is a virulent malarial parasite that kills 1-2 million people worldwide each year. Malaria not only inflicts tremendous suffering and morbidity on the human population, but has dramatically influenced the course of civilization with profound sociological and economic implications (Shah, S. 2010). Transmitted by mosquitoes, the sporozoite form of the parasite enters the blood stream to infect hepatocytes, where they become merozoites that infect red blood cells (erythrocytes). Within erythrocytes, merozoites begin a […] cycle of growth and division, after which the parasite is released to infect new red blood cells. Gametocytes, which form within erythrocytes as well, circulate in the bloodstream and are ingested by the mosquito, thereby completing the life cycle (see CDC website). To profile malarial lines for differential chemical responses and to identify inhibitors of malarial growth, an assay that measures P. falciparum growth and replication within erythrocytes was employed. This assay uses a DNA binding fluorescent dye (SYBR Green) to detect parasite DNA following cell lysis. Because mature erythrocytes lack DNA, only Plasmodium-derived DNA is detected. The P. falciparum line cp250, derived from a malarial isolate from Cambodia, (Mu, J., et al. 2010) was added to the panel of lines, Dd2, HB3, 7G8 and GB4 in this study. Laboratory of Assay Development and Screening Technology [ADST] and NIH Chemical Genomics Center [NCGC] Boston University, Chemistry Department, Center for Chemical Methodology and Library Development [CMLD-BU] NIH National Institute of Allergy and Infectious Diseases [NIAID]
ADST Assay Protocol Summary: The 1536-well SYBR Green viability assay was based on the method of Bennett et al (2004) and described previously in 1536-well format (Yuan J., et al. 2009). For screening 3 ul culture medium was dispensed into 1536 well black clear bottom plates (Aurora Biotechnologies) using a Multidrop Combi (Thermo Fisher Scientific Inc.), 23 nL compounds in DMSO were added by a pin transfer (Cleveland, P.H. and Koutz, P.J, 2005) using a pin tool-based delivery system (Kalypsys), and 5 ul of erythrocytes infected with P. falciparum one of five lines (cp250, Dd2, HB3, 7G8 or GB4, 0.3% parasitemia, 2.5% hematocrit final concentration) were added. The plates were incubated at 37C in a humidified incubator in 5% CO2 for 72 h, and 2 ul lysis buffer (20 mM Tris HCl, 10 mM EDTA, 0.16% saponin, 1.6% triton X, 10X SYBR Green I (supplied as 10,000X final concentration by Invitrogen) was added to each well. The plates were mixed for 25 sec with gentle shaking and incubated overnight at room temperature in the dark. The following morning, fluorescence intensity at 485(14) nm excitation and 535(25) nm emission wavelengths was measured on an EnVision (Perkin Elmer) plate reader. Plate reads were normalized relative to the control inhibitor (0.29 uM artemisinin) and vehicle (DMSO) wells present on each plate and then corrected by an algorithm using vehicle-only control plates at the beginning and end of the compound plate stack. References Shah, S. (2010). The Fever: how malaria has ruled humankind for 500,000 years. New York, Sarah Crichton Books. CDC web site, http://www.cdc.gov/malaria/about/biology/index.html Mu, J., Myers, R.A., Jiang, H., Liu, S., Ricklefs, S., Waisberg, M., Chotivanich, K., Wilairatana, P., Krudsood, S., White, N.J., et Plasmodium falciparum genome-wide scans for positive selection, recombination hot spots and resistance to antimalarial drugs Nature Genetics 2010, 42, pp 268-271 Bennett TN, Paguio, M., Gligorijevic, B., Seudieu, C., Kosar, A. D., Davidson, E., and Roepe, P. D. Novel, rapid, and inexpensive cell-based quantification of antimalarial drug efficacy Antimicrobial Agents Chemother. 2004, 48(5): pp 1807-10 Yuan J, Johnson RL, Huang RL, Wichterman J, Jiang HY, Hayton K, Fidock DA, Wellems TE, Inglese J, Austin CP, Su XZ. […]

Potency, inactive:
CCCCC1=CC2=C(c3ccco3)C(=O)C(C)(OC(=O)c3ccc(OC)cc3)C(=O)C2=CN1C1CCCCC1 (stereo not given)
CCOC(=O)CCN1C(=O)[C@@H]2[C@H]3[C@H](O)[C@H](O)CC(=NO[C@@H]4O[C@H](COC(C)=O)[C@@H](OC(C)=O)[C@H](OC(C)=O)[C@@H]4OC(C)=O)[C@H]3CC[C@H]2C1=O
CCOC(=O)NN=C1C[C@@H](O)[C@@H](O)[C@@H]2[C@H]3C(=O)N(C4CCCCC4)C(=O)[C@@H]3CC[C@H]12
C[C@H]1Cc2c(COc3ccccc3)nc3c(c2CO1)CN(C(=O)NCc1ccco1)CC3
COC(=O)N[C@@H](c1cccc(F)c1)C(C(C)=O)C(=O)OC (stereo not given in full)
CC(CCC(=O)OC[C@H]1O[C@H](C#Cc2ccccc2)C=C[C@H]1Oc1ccc(C)cc1)=NO[C@@H](C)c1cn([C@H](CO)Cc2ccccc2)nn1
C[C@@H]1C[C@](C)(C(=O)c2ccc3c(c2)OCO3)C=C1c1ccc2c(c1)OCO2
CC(C)(C)Nc1oc(-c2ccccc2)nc1-c1ccccc1F
CO[C@H](C1CCCCC1)[C@H](C)C=CCC(=O)OCCCc1ccccc1
CCN1C(=NCc2ccc(OC)cc2)NC(c2cccc(F)c2)C(C(=O)OC)=C1C (stereo not given)
COC(=O)N[C@H](C(C(=O)OC)=C(C)NCc1ccccc1)c1cccs1
CC(C)=CCCC(C)=CCN1C(=O)[C@]2(O[C@H](C)CC3=CCCC32)c2c(Br)cccc21 (stereo not given in full)
COC(=O)C1=C(C(=O)OC)[C@@H]2N(C)c3ccccc3[C@@]23CCC(=O)N(CC(C)C)C3=N1
CCN1C(=O)NC(c2cccs2)C(C(=O)OC)=C1C (stereo not given)
CCOC(=O)NN=C1C[C@@H](O)[C@@H](O)[C@@H]2[C@H]3C(=O)N(c4cccc(Oc5ccccc5)c4)C(=O)[C@@H]3CC[C@@H]12
C#CCN1C(=O)[C@]2(O[C@H](C)CC3=CCCC32)c2c(Br)cccc21 (stereo not given in full)
CCCC[C@]12Cc3cc(C#N)ccc3[C@H](O1)c1c(c3cc(F)ccc3oc1=O)O2
COC(=O)[C@H]1O[C@@H](c2cc(OC)c(C)c(OC)c2O)[C@H](C)[C@@H](O)[C@@H]1C
COc1ccc([C@]23Cc4cc(C#N)ccc4[C@H](O2)c2c(cc(C)n(Cc4ccccc4)c2=O)O3)cc1
C=CCO[C@@H]1C=C[C@@H](c2ccccc2)O[C@@H]1COC
COc1cccc2c1[C@H](C=Cc1ccccc1)[C@@H]([C@H](O)CO)OC2
C[C@H]1CC[C@H]2C(=O)N(Cc3ccccc3)C[C@@H](O)CN2[C@H]1c1ccc(Br)cc1
CCN1C(=NCCc2c[nH]c3ccccc23)NC(c2cccc(F)c2)C(C(=O)OC)=C1C (stereo not given)
CC1=C[C@@H](COCc2ccccc2)O[C@@]2(C1)C(=O)Nc1cccc(Br)c12
C=CCN1c2ccccc2[C@]23CCC(=O)N(CC4CC4)C2=NC(C(=O)OC)=C(C(=O)OC)[C@H]13
C=C(C(C)=O)C(O)c1ccc([N+](=O)[O-])cc1 (stereo not given)
COCCN1C(=O)N[C@@H](c2ccccc2)[C@H](C(C)=O)[C@H]1C
COCCN1C(=O)CC[C@@]23C1=NC(C(=O)OC)=C(C(=O)OC)[C@@H]2N(CC=C(C)C)c1ccccc13
CC12C=C(C=CCCc3ccco3)C(C)(C1)[C@H](CCc1ccco1)CC2=O (stereo not given in full)
CC(C)OC(=O)[C@H]1O[C@H](CCCCOCc2ccccc2)[C@@H](C)[C@H]2O[C@H]21
CCN1C(=O)[C@H]2[C@H]3C(=CC[C@@H]2C1=O)C1(OCCCO1)[C@@H]1O[C@H]1[C@H]3O
C=C1C2c3ccccc3C(CC2(C)O[Si](C)(C)C)N1C(=O)OC (stereo not given)
CCOC(=O)C1=NO[C@@]2(C=C(Br)C(=O)[C@H]3O[C@H]32)C1
CCOC(=O)[C@@]1([C@@H](NC(=O)OC)c2cccc(C)c2)CCCC1=O
COC(=O)C(C(=O)OC)C1OC23CN(S(=O)(=O)c4ccc(C)cc4)C=CC2(C)C3c2ccccc21 (stereo not given)
COC(=O)NC(c1ccccc1)c1c[nH]c2ccc(OC)cc12 (stereo not given)
COC(=O)C1=C(C(=O)OC)[C@@H]2N(C)c3ccccc3[C@@]23C[C@@H](C(=O)OC)N(C(=O)NC2CCCC2)C3=N1
C=CC[C@](C)(O)c1ccccc1
COC(=O)N[C@H](C(C(=O)OC)=C(C)NCc1ccccc1)c1ccccc1
C=CCOC(=O)NC(c1ccc(F)c(F)c1)S(=O)(=O)c1ccc(Cl)cc1 (stereo not given)
